Rows were chosen to be rich in hits. Some 3.1% of all compounds tested hit in one or more screens of this group.
ARNT-TACC3 inh – disrupts binding between human ARNT and TACC3 | Q9Y6A5 | AlphaScreen His-ARNT PAS-B/GST-TACC3 binding, luminescence; TACC3 fragment carries E629A point mutation | inhibition, % at 9.99 µM | 390,000 tested, 0.66% active | AID 623870;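 active = mean inhibition of replicates at least 50% and at least half of replicates each reaching 50%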
HSF1 activator – increases HSF-1 driven luciferase reporter signal; NIH3T3-HGL HSF-1 luciferase reporter, MG132, 8 h; 100% = twice DMSO control signal; activation, % at 9 µM; 300,000 tested, 1.7% active;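 active = mean replicate activation of at least 50% with a set share of replicates each reaching 50%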
HSF1 inhib – HSF1 inhibition; NIH3T3-HGL HSE-luciferase, MG132-induced, luminescence 8 h; hits give low values; activity change, negative = inhibition, % at 7.5 µM (by protocol); 300,000 tested, 0.77% active; AID 2098;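 active = more than half of replicate wells show activity change below -50%, luminescence cut by over half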;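 also: luciferase reports HSF-1 transcriptional activity via heat shock element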
HSP90 refold inh – inhibitors of HSP90 luciferase refolding in rabbit reticulocyte lysate; 290,000 tested, 0.91% active; inhibition, % at 5.6 µM; luciferase refolding luminescence, 3 h;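 active = inhibition above the screen-wide mean plus 3 SD, computed separately per campaign, cut at about 16% in these data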;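 also: inhibitors lower the luminescence because luciferase stays unfolded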
HIF act – HIF pathway transcriptional activation | U2OS HRE-luciferase reporter, luminescence; normalized: DMSO 0%, desferrioxamine 100% | activation, % at 7.5 µM (by protocol) | 300,000 tested, 0.32% active | AID 1910;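 active = mean activation of at least 10% of the iron chelator positive control signal, with at least half of replicates also reaching 10%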
Large screens that a line does not name were inactive.

Oc1ccc(O)c(Cc2nc3ccccc3s2)c1	HSF1 activator 69
CCC(c1nnnn1CCc1ccccc1)N(Cc1ccco1)Cc1cc2cc(C)cc(C)c2[nH]c1=O (configuration not stated)	HSF1 activator 58
CCOc1ccc(OCCSc2nnnn2-c2ccccc2)cc1	none
Cc1ccc(C2=C(O)C(=O)C(c3ccc(C)cc3)=C(O)C2=O)cc1	none (no result: HSF1 activator, HSF1 inhib, HSP90 refold inh, HIF act)
COc1cccc2[nH]c3c(N4CCc5ccccc5C4)ncnc3c12	HSF1 activator 59.9 (no result: ARNT-TACC3 inh)
O=[N+]([O-])c1ccc(O)c(/C=N/Nc2ccccn2)c1	ARNT-TACC3 inh 61, HIF act 63
CNC(=O)N/N=C(\N)c1ccccn1	none (no result: HSF1 activator, HSF1 inhib, HIF act)
CC(=O)Nc1nc2cc3c(cc2s1)OCO3	none
O=C1C2CC=CCC2C(=O)N1Cc1nnc(-c2ccc(Cl)cc2)o1 (configuration not stated)	HSF1 activator 56
Cc1cc(/C([O-])=C(/C(=S)Nc2ccc(F)cc2)[n+]2ccccc2)c(C)n1Cc1ccccc1Cl	none
O=[N+]([O-])c1ccc(NN=Cc2ccccc2O)nc1	none (no result: HSF1 activator, HSF1 inhib, HSP90 refold inh, HIF act)
Cc1cc(=O)oc2c(C(=O)/C=C\c3cccs3)c(O)ccc12	HSF1 activator 61.2
COc1ccccc1-n1ccnc(SCC(=O)NCc2ccccc2)c1=O	HSF1 inhib -55 (no result: HSP90 refold inh)
COc1ccc(NC(=O)Nc2cccc3c2O[C@H](CN(C)Cc2ccccc2)[C@H](C)CN([C@H](C)CO)C3=O)cc1	none (no result: HSF1 activator, HSF1 inhib, HSP90 refold inh, HIF act)
COc1ccc(/C=N/N(CCC(=O)NC(C)(C)C)C2=NS(=O)(=O)c3ccccc32)cc1	none
COc1ccccc1CNC(=O)C[C@H]1C[C@@H]2c3cc(NC(=O)C4CCOCC4)ccc3O[C@@H]2[C@@H](CO)O1	none (no result: HSF1 activator, HSF1 inhib, HSP90 refold inh, HIF act)
C[C@@H]1CN([C@@H](C)CO)C(=O)Cc2cc(NC(=O)C3CC3)ccc2O[C@@H]1CN(C)Cc1ccc2c(c1)OCO2	none (no result: HSF1 activator, HSF1 inhib, HSP90 refold inh, HIF act)
C/C(=N\NC(=O)c1ccc(Cl)c(Cl)c1)c1ccccn1	none (no result: ARNT-TACC3 inh)
CCOC(=O)c1cn[nH]c1C(F)(F)F	HSF1 activator 56.9
O=C(NCc1cccs1)c1ccc([N+](=O)[O-])cc1Cl	HSF1 inhib -70
CN1CCN(c2ccc(-c3cccc(NC(=O)COc4ccc(Cl)cc4)c3)nn2)CC1	none (no result: HSP90 refold inh)
C=CCN1c2ccccc2[C@]23C[C@@H](C(=O)OC)N(C(=O)c4ccc(Br)cc4)C2=NC(C(=O)OC)=C(C(=O)OC)[C@H]13	HSF1 inhib -69.3 (no result: HSP90 refold inh)
Cc1ccccc1CSc1nsc(N)n1	HSF1 activator 60.5
Cc1ccc(Nc2nc3ccccc3s2)c(C)c1	HSF1 activator 66
COc1ccc(Cn2c(=O)c3[nH]cnc3n(-c3ccccc3C)c2=O)cc1	none
C[C@H]1CCCCO[C@@H](CN(C)S(=O)(=O)c2ccc(Cl)cc2)[C@@H](C)CN([C@@H](C)CO)C(=O)c2cc(NC(=O)CCC(F)(F)F)ccc2O1	none (no result: HSF1 activator, HSF1 inhib, HSP90 refold inh, HIF act)
COc1cccc(/C=C/C(=O)NCc2ccc3c(c2)OCO3)c1	HSF1 inhib -85
O=C(NNc1ncnc2ccccc12)c1cccc(Cl)c1	HSF1 activator 60
CCOc1ccc(/C=C/[N+](=O)[O-])c2ccccc12	HSF1 activator 76
O=C(N[C@@H]1CC[C@H](CCNS(=O)(=O)c2cccc(Cl)c2)O[C@H]1CO)c1ccccc1	none (no result: HSF1 activator, HSF1 inhib, HSP90 refold inh, HIF act)
Cc1cc(=O)oc2cc(OCC#N)ccc12	HSF1 inhib -55.5 (no result: ARNT-TACC3 inh)
Cc1ccc(OCC(=O)Nc2ccc3c(c2)nc(CCN2CCCCC2)n3C)cc1	HSF1 activator 76.0
Nc1nnnn1/N=C\c1ccc(Cl)c([N+](=O)[O-])c1	HSF1 activator inconclusive (no result: ARNT-TACC3 inh)
CO[C@@H]1CN(C)C(=O)c2cc(NC(=O)C3CCCC3)ccc2OC[C@@H](C)N(Cc2nccs2)C[C@H]1C	none (no result: HSF1 activator, HSF1 inhib, HSP90 refold inh, HIF act)
C/C(=N/NC(=O)c1ccc(C(C)(C)C)cc1)c1ccccn1	ARNT-TACC3 inh 65 (no result: HSP90 refold inh)
CCOc1cc(/C=N/NC(=O)c2c(-c3ccccc3)noc2C)ccc1O	HIF act 100.4 (no result: ARNT-TACC3 inh)
CC(=O)c1ccc(OCc2cc(C(=O)N(C)C(C)c3nccs3)no2)cc1 (configuration not stated)	HSF1 activator 84.5
COc1ccc(S(=O)(=O)Nc2ccc3c(c2)CC(=O)N([C@H](C)CO)C[C@H](C)[C@@H](CN(C)S(=O)(=O)c2ccc(F)cc2)O3)cc1	none (no result: HSF1 activator, HSF1 inhib, HSP90 refold inh, HIF act)
COc1ccc(/C=C(/C(=O)c2cccs2)N2C=CC=CC2=C(C#N)C#N)cc1	HSF1 activator 176.9 (no result: ARNT-TACC3 inh)
CCOc1ccc(-c2c(C(=O)N/N=C/c3cccnc3)nnn2-c2nonc2N)cc1	HIF act 25
C[C@@H]1CCCCO[C@@H](CN(C)S(=O)(=O)c2ccc(F)cc2)[C@@H](C)CN([C@@H](C)CO)C(=O)c2cc(NC(=O)Nc3ccccc3)ccc2O1	none (no result: HSF1 activator, HSF1 inhib, HSP90 refold inh, HIF act)
COc1ccccc1CNC(=O)C[C@H]1C[C@H]2c3cc(NC(=O)CC4CC4)ccc3O[C@H]2[C@@H](CO)O1	none (no result: HSF1 activator, HSF1 inhib, HSP90 refold inh, HIF act)
O=C(CSc1ccc2nnc(-c3ccccn3)n2n1)N1CCN(c2ccccc2)CC1	ARNT-TACC3 inh 67
C/C=C/c1ccc([C@@H]2[C@H](CO)N(Cc3ccccn3)[C@H]2CNC(C)=O)cc1	ARNT-TACC3 inh 37.2 (no result: HSF1 activator, HSF1 inhib, HSP90 refold inh, HIF act)
C[C@H](CO)N1C[C@H](C)[C@H](CN(C)Cc2ccc(C(=O)O)cc2)OCCCC[C@H](C)Oc2ccc(NC(=O)NC3CCCCC3)cc2C1=O	none (no result: HSF1 activator, HSF1 inhib, HSP90 refold inh, HIF act)
CCOC(=O)C1=C(c2ccccc2)NC(SCC(=O)Nc2ccc(C)cc2)=C(C#N)C1c1ccco1 (configuration not stated)	none
COC(=O)[C@H]1[C@H]2C[C@@H]3c4[nH]c5cc(OC)ccc5c4CCN3C[C@H]2C[C@@H](OC(=O)c2ccc(N)cc2)[C@@H]1OC	HSF1 inhib -55
CCCC[C@@H]1CNC(=O)C(=O)N1CCc1cccc2ccccc12	HSF1 inhib -69 (no result: ARNT-TACC3 inh, HSP90 refold inh)
Nn1c(-c2cccs2)nc2sc3c(c2c1=O)CCCC3	HSF1 activator 70
Cc1cc(C)cc(N=c2c([N+](=O)[O-])nn(-c3ccc4c(c3)OCCO4)n2O)c1	none
O=[N+]([O-])c1cccc(N/N=C/c2cc([N+](=O)[O-])ccc2O)c1	none (no result: ARNT-TACC3 inh)
O=C(Nc1ccc(C(F)(F)F)cc1)N[C@H]1CC[C@H](CC(=O)N2CCCCC2)O[C@H]1CO	none (no result: HSF1 activator, HSF1 inhib, HSP90 refold inh, HIF act)
Clc1cc2nc(-c3cccnc3Cl)[nH]c2cc1Cl	HSF1 activator 55
CC1Sc2ccc(C(=O)OCc3ccccc3Cl)cc2NC1=O (configuration not stated)	none (no result: HSP90 refold inh)
CO[C@@H]1CN(C)C(=O)c2ccc(NC(=O)Nc3c(C)noc3C)cc2OC[C@H](C)N(C)C[C@@H]1C	none (no result: HSF1 activator, HSF1 inhib, HSP90 refold inh, HIF act)
Cc1ccc(-c2csc(NC(=O)c3ccc(C)o3)n2)cc1	none
N/C(=N\OC(=O)COc1ccc(Br)cc1)c1cccnc1	HSF1 activator 57

Bioassay records as filed in PubChem.
